Screening data: PubChem, National Center for Advancing Translational Sciences (NCATS)
Rows were chosen to be rich in hits. Some 7.1% of all compounds tested hit in one or more screens of this group.
LASV entry inh: Lassa virus entry inhibition | Lassa virus pseudotyped entry inhibition, cell-based qHTS | Potency, µM (titrated, usually from 49.2 µM), inactives show top-dose activity change, negative = inhibition, usual class: inhibitors | 18,000 tested, 4.1% active | AID 720533
MARV entry inh: Marburg virus entry inhibition; Potency, µM (series often up to 49.2 µM), for the others: top-dose activity change, negative = inhibition, usual class: inhibitors; AID 720532; Marburg virus pseudotype entry/binding inhibition, cell-based; 18,000 tested, 6.5% active
The depositor's hits bear a star; ! = not active in a repeat; [ ] = dose if it differs, or a comment. Calls come from the whole dose curve; tested in HEK293 cells. % is set by controls: 0 for no effect and ±100 for the full control effect; potency is the fitted concentration of half-maximal effect.

How did CO[C@@]12C[C@@H](COC(=O)c3cncc(Br)c3)CN(C)[C@H]1Cc1cn(C)c3cccc2c13 do in these assays?
LASV entry inh: 4%; MARV entry inh: -1%

How did Cc1ccc2c(c1)CN(C(=O)CC(c1ccccc1)c1ccco1)CC(C)O2 (centres undefined) do in these assays?
LASV entry inh: -18%; MARV entry inh: -16%

What do the screens show for `COC(=O)[C@@H]1CC[C@H](C)[C@@H](c2ccc(C)cc2)N1C(=O)c1ccc(C=NO[C@H](C)c2cn([C@@H]3COC[C@@H]3O)nn2)cc1`?
MARV entry inh: 4%[8.59 µM]

Results for CC[C@@H](O)C(C[C@@H](C)N(C)C)(c1ccccc1)c1ccccc1 ?
LASV entry inh: inconclusive; MARV entry inh: 13µM*

What do the screens show for `Cc1noc(C)c1-c1nc(N2CCOCC2)c2ccccc2n1`?
LASV entry inh: -2%; MARV entry inh: 5%

What do the screens show for `CCCCC1=CC2=C(OC(C)=O)C(=O)C(C)(OC(=O)CCC(=O)OC)C(=O)C2=CO1` (centres undefined)?
LASV entry inh: -18%; MARV entry inh: -12%

How did CCc1ccc2c(c1)N(CC(C)CN(C)C)c1ccccc1S2 (centres undefined) do in these assays?
LASV entry inh: 18µM*; MARV entry inh: 14µM*

How did COc1cccc(-n2ncc3c(NN=Cc4ccc(C(=O)NCCN(C)C)cc4)ncnc32)c1 do in these assays?
LASV entry inh: 11%; MARV entry inh: 10µM*

How did CS(=O)(=O)Nc1cccc(-c2nc(N3CCNCC3)c3ccccc3n2)c1 do in these assays?
LASV entry inh: 15%; MARV entry inh: inconclusive

What do the screens show for `CC(=O)N1CCC[C@H]1C(=O)NCC1Cc2cc(Cl)cc(-c3ccc4[nH]ccc4c3)c2O1` (some centres undefined)?
LASV entry inh: -8%; MARV entry inh: -24%

How did COC(=O)C1=C(C)N(Cc2ccccc2)C(=O)N[C@@H]1c1ccccc1 do in these assays?
LASV entry inh: -4%; MARV entry inh: 9%

Results for CCc1ccc(S(=O)(=O)O)cc1 ?
LASV entry inh: -8%; MARV entry inh: -3%

How did CN1CCC(=C2c3ccccc3CCc3sccc32)CC1 do in these assays?
LASV entry inh: 22µM*!; MARV entry inh: 11µM*

What do the screens show for `CC1=CC(=C(c2ccc(N)cc2)c2ccc(N)cc2)C=CC1=N`?
LASV entry inh: 7.9µM*; MARV entry inh: inconclusive

Results for O=c1cc(-c2ccccc2Cl)oc2c(NS(=O)(=O)c3cc(Cl)cc(Cl)c3O)ccc(O)c12 ?
LASV entry inh: 10µM*; MARV entry inh: inconclusive

Results for CCCCC/C=C\C/C=C\C/C=C\CC1OC1CCCC(=O)O (centres undefined) ?
LASV entry inh: 3%; MARV entry inh: 6%

Results for C#C[C@@]1(OC(C)=O)CC[C@@H]2[C@@H]3CCC4=C[C@@H](OC(C)=O)CC[C@H]4[C@H]3CC[C@]21C ?
LASV entry inh: -10%[17.8 µM]; MARV entry inh: 1%[17.8 µM]

Results for Cc1ccc([C@H]2C[C@@H](n3cc(COC(=O)c4ccccc4)nn3)[C@H](O)CN2Cc2cccs2)cc1 ?
LASV entry inh: 14%; MARV entry inh: -11%

What do the screens show for `O=c1c(-c2ccccc2)c1-c1ccccc1`?
LASV entry inh: 7.1µM*; MARV entry inh: 14µM*

Results for C(=C\c1ccccc1)/CN1CCN(CCOC(c2ccccc2)c2ccccc2)CC1 ?
LASV entry inh: 32µM*; MARV entry inh: 8.9µM*

What do the screens show for `CN(C)Cc1ccccc1-c1cncnc1NCc1ccccc1`?
LASV entry inh: -5%; MARV entry inh: -25%

Results for CCOC(=O)C1=CC2(CC)CCCN3CCc4c(n1c1ccccc41)C32 (centres undefined) ?
LASV entry inh: inconclusive; MARV entry inh: -15%

What do the screens show for `CCn1c(-c2nonc2N)nc2c(C#CC(C)(C)O)ncc(OCC3CCNCC3)c21`?
MARV entry inh: 1.8µM*

How did C=C(Nc1ccc(OCC)cc1)Nc1ccc(OCC)cc1 do in these assays?
LASV entry inh: -27%; MARV entry inh: inconclusive

How did Oc1ccc(Cl)cc1CN1CCOc2c(O)cc(-c3nc4ccccc4s3)cc2C1 do in these assays?
LASV entry inh: 1.6µM*; MARV entry inh: -17%

What do the screens show for `C=C1C(=O)OC2C[C@@]3(C)CCCC(C)C3=CC12` (some centres undefined)?
LASV entry inh: -17%; MARV entry inh: -26%

What do the screens show for `CC(C)C(NC(=O)c1ccoc1)c1nnc2n1CCN(C(=O)/C=C/c1ccc(F)cc1)CC2` (centres undefined)?
LASV entry inh: -8%; MARV entry inh: 0%

How did CN(C)c1ccc2c(-c3ccccc3)c3ccc(=[N+](C)C)cc-3oc2c1 do in these assays?
LASV entry inh: 3.2µM*; MARV entry inh: 2.5µM*

What do the screens show for `CSc1ccc(CN2CCOc3ccc(CN4CCCCC4CO)cc3C2)cc1` (centres undefined)?
LASV entry inh: -6%; MARV entry inh: inconclusive

What do the screens show for `CCn1c(-c2nonc2N)nc2ccccc21`?
LASV entry inh: 19%; MARV entry inh: inconclusive

How did CC(=O)Oc1cc(C(F)(F)F)ccc1C(=O)O do in these assays?
LASV entry inh: -14%[17.8 µM]; MARV entry inh: -5%[17.8 µM]

Results for CCCCc1cc2c(=O)c(C(=O)OC)c[nH]c2cc1OCc1ccccc1 ?
LASV entry inh: -7%; MARV entry inh: -2%

What do the screens show for `CCn1c(-c2ccccc2F)nc2cc(NC(C)=O)cc(C(=O)N3CCCCC3c3nccn3C)c21` (centres undefined)?
LASV entry inh: -18%; MARV entry inh: -4%

How did Nc1nc(NC2CC2)c2ncn([C@@H]3C=C[C@@H](CO)C3)c2n1 do in these assays?
LASV entry inh: -8%; MARV entry inh: 12%

What do the screens show for `COc1cc2c(cc1O)CCN[C@]21CS[C@@H]2c3c(OC(C)=O)c(C)c4c(c3[C@H](COC1=O)N1[C@@H]2[C@H]2c3c(cc(C)c(OC)c3O)C[C@@H]([C@@H]1O)N2C)OCO4`?
LASV entry inh: 40µM*!; MARV entry inh: inconclusive

What do the screens show for `N#CC(C#N)=Cc1ccc([N+](=O)[O-])c(O)c1`?
LASV entry inh: inconclusive; MARV entry inh: 16µM*!

How did CC(=O)OC1CC[C@@]2(C)C3CC[C@@]4(C)C(CC5O[C@@]6(CCC(C)CO6)C(C)C54)C3CC[C@@H]2C1 (some centres undefined) do in these assays?
LASV entry inh: -7%; MARV entry inh: 9%

What do the screens show for `O=C(Nc1ccc([N+](=O)[O-])cc1Cl)c1cc(Cl)ccc1O`?
LASV entry inh: 1.1µM*; MARV entry inh: 5µM*!

Results for Cc1ccc2c(c1)Cc1c(C(=O)NC3CCCCC3)nn(-c3ccc(Cl)cc3Cl)c1-2 ?
LASV entry inh: -8%; MARV entry inh: inconclusive

Results for CN(C)c1ccc(-c2nc(N(C)C)c3ccccc3n2)cc1 ?
LASV entry inh: -7%; MARV entry inh: 11µM*

How did CC1=C(C(=O)OC(C)C)C(c2cccc([N+](=O)[O-])c2)C(C(=O)OC2CN(C(c3ccccc3)c3ccccc3)C2)=C(N)N1 (centres undefined) do in these assays?
LASV entry inh: -20%; MARV entry inh: -24%

What do the screens show for `NC[C@@H]1O[C@H](c2ccccc2)Cc2c1ccc(O)c2O`?
LASV entry inh: -16%; MARV entry inh: inconclusive

Results for Cn1c(-c2nonc2N)nc2cnccc21 ?
LASV entry inh: 43%; MARV entry inh: inconclusive

Results for COc1cc2ncnc(Nc3cccc(Cl)c3)c2cc1OC ?
LASV entry inh: 16µM*!; MARV entry inh: 14µM*!

How did O=C(c1cc(-c2ccccc2)on1)N1CCOc2ccc(CN3CCOCC3)cc2C1 do in these assays?
LASV entry inh: -28%; MARV entry inh: -12%

What do the screens show for `Cc1ccc(S(=O)(=O)NCl)cc1`?
LASV entry inh: -10%; MARV entry inh: -13%
